What follows are compounds tested against Hexose transporter 1 (Plasmodium falciparum) (UniProt O97467) (assay: ST_JUDE_LEISH: Cytotoxicity at 2uM final concentration against transgenic Leishmania Mexicana promastigotes LmPfHT that are glucose transport deficient and complemented with the Plasmodium falciparum hexose transporter. Activity is measured by DNA content using SYBR green in vitro).
Format: functional
O=C(Nc1cccc(CN2CCN(C(=O)c3cccc(F)c3)CC2)c1)c1ccco1 was tested, and the inhibition was 2.31%.
Cc1cc(NCCC(=O)Nc2ccccc2)nc(NCCc2cccs2)n1 showed an inhibition of 2.26%.
Cc1ccccc1C1CCN(c2ccc(NC(=O)c3ccc(Cl)nc3)cc2)CC1 gave an inhibition of -3.74%.
O=C1CSc2ccc(CNC3CCN(CCc4c(Cl)cnc5ccc(F)cc45)CC3)nc2N1 was tested, and the inhibition was 1.12%.
Cc1cc(C2CCN(CCCCNC(=O)c3ccc(NC(=O)c4ccc(Cl)cc4)cc3)CC2)c(C)cc1OCc1cccnc1 showed an inhibition of -0.98%.
CCCCCCN1CCN(Cc2cccc(NC(=O)c3ccc(Cl)c(Cl)c3)c2)CC1 was tested, and the inhibition was 6.59%.
In the case of COc1ccccc1-n1c(SCC(=O)c2ccc3c(c2)CC(=O)N3C)nnc1-c1cccs1, the inhibition was 35.2%.
Compound COc1cc(NC(=O)/C=C/c2cccc3cc[nH]c23)ccc1OCCN(C(C)C)C(C)C has an inhibition of 1.55%.
For CCOc1ccc(Nc2cc(C)nc(Nc3ccc(OCC)cc3)n2)cc1, the inhibition was 2.01%.
Clc1ccc(CNCCCCCCCNCc2ccc(Cl)c(Cl)c2)cc1Cl showed an inhibition of -1.24%.
Work on O=C(/C=C/c1ccc(Cl)c(Cl)c1)NCCCCCN1CCC(CCNC(=O)/C=C/c2ccccc2F)CC1 yielded an inhibition of -1.13%.
Work on Cc1ccc(NC(=O)c2ccc(CN3CCCN(CC4CCCCC4)CC3)cc2)cc1 yielded an inhibition of 8.37%.
With CC(=O)N1CCC(C(=O)Nc2ccc(-c3cccc(-c4nc5cc(C(F)(F)F)ccc5[nH]4)c3)cc2)CC1 the inhibition was 3.33%.
Work on CC(NC(=O)c1cc(-c2ccccc2)nc2c1cnn2C(C)C)C1CC1 (stereo not given) yielded an inhibition of 0.66%.
With O=C(/C=C/c1ccc(Cl)c(Cl)c1)NCCCCCN1CCC(C(=O)Nc2ccc(F)c(Cl)c2)CC1 the inhibition was 1.87%.
With CCNc1cc(C(=O)N[C@@H](Cc2ccccc2)[C@H](O)CNC2(CC(C)C)CC2)cc(N2CCCCS2(=O)=O)c1 the inhibition was 4.02%.
In the case of COc1cccc2c(NCCNc3ccnc4c(OC)cccc34)ccnc12, the inhibition was 6.99%.
CCCCCN1CCCN(Cc2cccc(NC(=O)c3cc4ccccc4s3)c2)CC1 showed an inhibition of 1.5%.
In the case of O=C(C=Cc1ccc(-c2ccccc2)cc1)N1CCC(CCN2CCC(c3c[nH]c4ccccc34)CC2)CC1, the inhibition was 9.22%.
With O=S(=O)(c1ccc(Cl)cc1Cl)N1CCCCC(c2ccc(C(F)(F)F)cc2)=N1 the inhibition was 0.43%.
In the case of CC(C)CCn1c(Sc2ccc(C#N)c([N+](=O)[O-])c2)nnc1-c1cccc(Cl)c1, the inhibition was 9.97%.
COc1ccccc1-c1nc2c(ccc3nc(N)nc(N)c32)[nH]1 showed an inhibition of 58.8%.
Cc1cc(CN2CCC(Nc3ncc(-c4ccsc4)c4nc(C(F)(F)F)ccc34)CC2)no1 was tested, and the inhibition was 6.03%.
CN=C(Nc1c(Cl)cccc1Cl)N(C)C gave an inhibition of 4.13%.
For COc1ccc(-c2ccc(NC(=O)c3cccc(C#N)c3)cc2)cc1CN1CCC(O)CC1, the inhibition was -0.84%.
Work on CCCCC([C@@H](Cc1ccc2ccccc2c1)C(=O)N[C@H](C(=O)NC)C(C)(C)C)N(O)C=O (stereo not given in full) yielded an inhibition of -0.31%.
In the case of COc1cccc(NC(=O)Cn2c(C)c(C#N)c3ccccc32)c1, the inhibition was 5%.
COc1cccc(CN2CCC(N3CCc4cc(NC(=O)c5cc(C)on5)ccc43)C2)c1OC (stereo not given) gave an inhibition of 5.08%.
Compound O=C(NC1CC1)c1ccc(Cn2c(SCc3cccc([N+](=O)[O-])c3)nc3ccccc3c2=O)cc1 has an inhibition of 0.54%.
Work on Oc1c(C(Nc2nc3ccccc3s2)c2ccc(OC(F)F)cc2)ccc2cccnc12 (stereo not given) yielded an inhibition of 0.37%.
In the case of COc1cc(OC)c2c(C)cc(NCCCn3ccnc3)nc2c1, the inhibition was 3.68%.
COc1ccc(NC(=O)c2ccc(-c3nc(-c4ccccc4)cs3)cc2)cc1N1CCN(C)CC1 was tested, and the inhibition was 8.4%.
NC(=O)c1ccc(NCC(=O)Nc2cccc(-c3cccc(-c4nc5cc(C(F)(F)F)ccc5[nH]4)c3)c2)cc1 gave an inhibition of 3.6%.
In the case of COc1ccc(N2CCN(CCCN3CCN(C(=O)c4ccc(/C=C/c5ccc(Cl)c(Cl)c5)cc4)CC3)CC2)c(OC)c1, the inhibition was 6.21%.
With CC(C)(C)c1ccc(CNCCOc2ccc(Nc3nnc(-c4ccc(-c5ncc[nH]5)cc4)o3)c3ccccc23)cc1 the inhibition was 2.75%.
Work on O=C(Nc1cccc(-c2ccc(CN3CCCC3)cc2)c1)c1cccc(F)c1 yielded an inhibition of 1.18%.
For CC(CN(C)C)C(=O)Nc1cccc(-c2cccc(-c3nc4ccccc4[nH]3)c2)c1 (stereo not given), the inhibition was -0.62%.
O=C(Nc1ccc(CC(=O)N2CCc3cc(Cl)c(N4CCN(C/C=C/c5ccccc5)CC4)cc32)cc1)Nc1cccc([N+](=O)[O-])c1 showed an inhibition of 1.25%.
CCOc1ccc(C(=O)Nc2cc3c(c(C(F)(F)F)c2)CCNC3)cc1Cl was tested, and the inhibition was 4.16%.
Cc1cccc2nc(-c3cccc(-c4cccc(NC(=O)NCc5ccccc5)c4)c3)[nH]c12 was tested, and the inhibition was 5.29%.

Each compound was assayed against Glucose transporter (Leishmania mexicana) (UniProt O61059) (assay: ST_JUDE_LEISH: Cytotoxicity at 2uM final concentration against transgenic Leishmania Mexicana promastigotes LmGT2 that are glucose transport deficient and complemented with the L. Mexicana glucose transporter 2. Activity is measured by DNA content using SYBR green in vitro).
Format: functional
For O=C(Nc1cccc(CN2CCN(C(=O)c3cccc(F)c3)CC2)c1)c1ccco1, the inhibition was 0.61%.
Cc1cc(NCCC(=O)Nc2ccccc2)nc(NCCc2cccs2)n1 was tested, and the inhibition was -0.18%.
For Cc1ccccc1C1CCN(c2ccc(NC(=O)c3ccc(Cl)nc3)cc2)CC1, the inhibition was 3.84%.
O=C1CSc2ccc(CNC3CCN(CCc4c(Cl)cnc5ccc(F)cc45)CC3)nc2N1 was tested, and the inhibition was 2.97%.
Cc1cc(C2CCN(CCCCNC(=O)c3ccc(NC(=O)c4ccc(Cl)cc4)cc3)CC2)c(C)cc1OCc1cccnc1 was tested, and the inhibition was -0.82%.
In the case of CCCCCCN1CCN(Cc2cccc(NC(=O)c3ccc(Cl)c(Cl)c3)c2)CC1, the inhibition was 4.85%.
Work on COc1ccccc1-n1c(SCC(=O)c2ccc3c(c2)CC(=O)N3C)nnc1-c1cccs1 yielded an inhibition of 13.3%.
COc1cc(NC(=O)/C=C/c2cccc3cc[nH]c23)ccc1OCCN(C(C)C)C(C)C was tested, and the inhibition was -2.66%.
For CCOc1ccc(Nc2cc(C)nc(Nc3ccc(OCC)cc3)n2)cc1, the inhibition was 1.02%.
Compound Clc1ccc(CNCCCCCCCNCc2ccc(Cl)c(Cl)c2)cc1Cl has an inhibition of -0.86%.
In the case of O=C(/C=C/c1ccc(Cl)c(Cl)c1)NCCCCCN1CCC(CCNC(=O)/C=C/c2ccccc2F)CC1, the inhibition was 2.95%.
Compound Cc1ccc(NC(=O)c2ccc(CN3CCCN(CC4CCCCC4)CC3)cc2)cc1 has an inhibition of 9.64%.
With CC(=O)N1CCC(C(=O)Nc2ccc(-c3cccc(-c4nc5cc(C(F)(F)F)ccc5[nH]4)c3)cc2)CC1 the inhibition was 1.24%.
Work on CC(NC(=O)c1cc(-c2ccccc2)nc2c1cnn2C(C)C)C1CC1 (stereo not given) yielded an inhibition of 0.29%.
In the case of O=C(/C=C/c1ccc(Cl)c(Cl)c1)NCCCCCN1CCC(C(=O)Nc2ccc(F)c(Cl)c2)CC1, the inhibition was 1.53%.
CCNc1cc(C(=O)N[C@@H](Cc2ccccc2)[C@H](O)CNC2(CC(C)C)CC2)cc(N2CCCCS2(=O)=O)c1 showed an inhibition of -0.34%.
COc1cccc2c(NCCNc3ccnc4c(OC)cccc34)ccnc12 was tested, and the inhibition was 7.99%.
CCCCCN1CCCN(Cc2cccc(NC(=O)c3cc4ccccc4s3)c2)CC1 showed an inhibition of 3.66%.
In the case of O=C(C=Cc1ccc(-c2ccccc2)cc1)N1CCC(CCN2CCC(c3c[nH]c4ccccc34)CC2)CC1, the inhibition was -1.2%.
O=S(=O)(c1ccc(Cl)cc1Cl)N1CCCCC(c2ccc(C(F)(F)F)cc2)=N1 was tested, and the inhibition was 1.07%.
For CC(C)CCn1c(Sc2ccc(C#N)c([N+](=O)[O-])c2)nnc1-c1cccc(Cl)c1, the inhibition was 8.26%.
For COc1ccccc1-c1nc2c(ccc3nc(N)nc(N)c32)[nH]1, the inhibition was 4.58%.
Cc1cc(CN2CCC(Nc3ncc(-c4ccsc4)c4nc(C(F)(F)F)ccc34)CC2)no1 gave an inhibition of 5.5%.
CN=C(Nc1c(Cl)cccc1Cl)N(C)C showed an inhibition of 4.17%.
In the case of COc1ccc(-c2ccc(NC(=O)c3cccc(C#N)c3)cc2)cc1CN1CCC(O)CC1, the inhibition was 2.05%.
CCCCC([C@@H](Cc1ccc2ccccc2c1)C(=O)N[C@H](C(=O)NC)C(C)(C)C)N(O)C=O (stereo not given in full) gave an inhibition of 2.89%.
COc1cccc(NC(=O)Cn2c(C)c(C#N)c3ccccc32)c1 showed an inhibition of 3.36%.
In the case of COc1cccc(CN2CCC(N3CCc4cc(NC(=O)c5cc(C)on5)ccc43)C2)c1OC (stereo not given), the inhibition was 4.28%.
In the case of O=C(NC1CC1)c1ccc(Cn2c(SCc3cccc([N+](=O)[O-])c3)nc3ccccc3c2=O)cc1, the inhibition was 0.2%.
Compound Oc1c(C(Nc2nc3ccccc3s2)c2ccc(OC(F)F)cc2)ccc2cccnc12 (stereo not given) has an inhibition of -1.77%.
With COc1cc(OC)c2c(C)cc(NCCCn3ccnc3)nc2c1 the inhibition was 0.88%.
For COc1ccc(NC(=O)c2ccc(-c3nc(-c4ccccc4)cs3)cc2)cc1N1CCN(C)CC1, the inhibition was 9.79%.
NC(=O)c1ccc(NCC(=O)Nc2cccc(-c3cccc(-c4nc5cc(C(F)(F)F)ccc5[nH]4)c3)c2)cc1 showed an inhibition of 1.91%.
COc1ccc(N2CCN(CCCN3CCN(C(=O)c4ccc(/C=C/c5ccc(Cl)c(Cl)c5)cc4)CC3)CC2)c(OC)c1 was tested, and the inhibition was 5.56%.
CC(C)(C)c1ccc(CNCCOc2ccc(Nc3nnc(-c4ccc(-c5ncc[nH]5)cc4)o3)c3ccccc23)cc1 showed an inhibition of 2.83%.
O=C(Nc1cccc(-c2ccc(CN3CCCC3)cc2)c1)c1cccc(F)c1 was tested, and the inhibition was 0.62%.
For CC(CN(C)C)C(=O)Nc1cccc(-c2cccc(-c3nc4ccccc4[nH]3)c2)c1 (stereo not given), the inhibition was 3.87%.
With O=C(Nc1ccc(CC(=O)N2CCc3cc(Cl)c(N4CCN(C/C=C/c5ccccc5)CC4)cc32)cc1)Nc1cccc([N+](=O)[O-])c1 the inhibition was 1.93%.
CCOc1ccc(C(=O)Nc2cc3c(c(C(F)(F)F)c2)CCNC3)cc1Cl was tested, and the inhibition was 5.38%.
Cc1cccc2nc(-c3cccc(-c4cccc(NC(=O)NCc5ccccc5)c4)c3)[nH]c12 gave an inhibition of -4.27%.
